Laboratory results as given in the supplement of paper PMC8975748.
Counter-ions that a name gives are not always drawn.

Tested on: Saccharomyces cerevisiae BY4741 SeMeCo community
Assay: z-score of subpopulation abundance vs DMSO median, subpopulation auxotrophic for HUM; higher = larger share of this subpopulation than in DMSO controls
Conditions: 10 µM; 24 h; SM minimal medium; subpopulation (auxotrophy): HUM
Protocol: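 Fluorescent four-plasmid SeMeCo (self-establishing metabolically cooperating S. cerevisiae BY4741 community; plasmids pH-mRuby2, pL-mWasabi, pU-eCFP, pM-TagRFP657) was grown 24 h in minimal SM medium with each Selleck FDA-approved drug at 10 µM in 384-well plates. Cells were fixed and imaged by high-content confocal microscopy. For each auxotrophic subpopulation (and the prototroph), a z-score gives the deviation from the DMSO vehicle-control population median.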

| Structure (SMILES) | z-score of subpopulation abundance |
| --- | --- |
| CN(C)[C@@H]1C(=O)C(C(N)=O)=C(O)[C@@]2(O)C(=O)C3=C(O)c4c(O)ccc(Cl)c4[C@@H](O)[C@H]3C[C@@H]12 [Demeclocycline HCl] | -1 |
| Cc1c(-c2ccccc2)oc2c(C(=O)OCCN3CCCCC3)cccc2c1=O [Flavoxate HCl] | -0.16 |
| CCn1cc(C(=O)O)c(=O)c2cc(F)c(N3CCNCC3)cc21 [Norfloxacin] | 0.46 |
| CN(C/C=C/C#CC(C)(C)C)Cc1cccc2ccccc12 [Terbinafine HCl] | 1.65 |
| O=C(O)c1cc(O)c2c(c1)[C@H]([C@H]1c3cc(C(=O)O)cc(O)c3C(=O)c3c(O[C@@H]4O[C@H](CO)[C@@H](O)[C@H](O)[C@H]4O)cccc31)c1cccc(O[C@@H]3O[C@H](CO)[C@@H](O)[C@H](O)[C@H]3O)c1C2=O [Sennoside A] | -0.7 |
| COCCCC/C(=N\OCCN)c1ccc(C(F)(F)F)cc1 [Fluvoxamine maleate] | 0.06 |
| O=C1CCc2cc(OCCCCc3nnnn3C3CCCCC3)ccc2N1 [Cilostazol] | -0.31 |
| NC[C@@H]1O[C@H](O[C@H]2[C@@H](O)[C@H](O[C@@H]3[C@@H](O)[C@H](N)C[C@H](N)[C@H]3O[C@H]3O[C@H](CN)[C@@H](O)[C@H](O)[C@H]3N)O[C@@H]2CO)[C@H](N)[C@@H](O)[C@@H]1O [Neomycin sulfate] | -1.64 |
| CC(=O)OC(C)C[N+](C)(C)C (stereo not given) [Methacholine chloride] | 0.26 |
| O=C([O-])CC(O)(CC(=O)[O-])C(=O)[O-].O=C([O-])CC(O)(CC(=O)[O-])C(=O)[O-].[Bi+3].[K+].[K+].[K+].[K+].[K+] [Bismuth Subcitrate Potassium] | -1.79 |
| CC(C)Cc1ccc(C(C)C(=O)O)cc1 (stereo not given) [Ibuprofen Lysine] | -3.01 |
| CCCCCCCCCCCCCCCCCCOP(=O)([O-])OC1CC[N+](C)(C)CC1 [Perifosine (KRX-0401)] | 45.1 |
| CCN(CC)CCNC(=O)c1cc(Cl)c(N)cc1OC [Metoclopramide] | 0.35 |
| O=C(c1ccccc1)c1ccc2n1CCC2C(=O)O (stereo not given) [Ketorolac] | -0.93 |
| N#Cc1ccc(Oc2ccc3c(c2)COB3O)cc1 [Crisaborole (AN2728)] | 1.2 |
| C[n+]1ccccc1C=NO [Pralidoxime Iodide] | 0.13 |
| Cc1ccc(S(=O)(=O)NC(=O)NN2CC3CCCC3C2)cc1 (stereo not given) [Gliclazide] | -0.04 |
| Nc1nc2[nH]cc(CCc3ccc(C(=O)N[C@@H](CCC(=O)O)C(=O)O)cc3)c2c(=O)[nH]1 [Pemetrexed Disodium Hydrate] | -4.9 |
| Cc1cc(O)cc(C)c1Cl [Chloroxylenol] | 0.68 |
| Cc1[nH]c(=O)c(C#N)cc1-c1ccncc1 [Milrinone] | -1.04 |

| Structure (SMILES) | z-score of subpopulation abundance |
| --- | --- |
| CN[C@H]1CC[C@@H](c2ccc(Cl)c(Cl)c2)c2ccccc21 [Sertraline HCl] | -0.4 |
| CCC(C)C1OC2(CCC1C)CC1CC(CC=C(C)C(OC3CC(OC)C(OC4CC(OC)C(O)C(C)O4)C(C)O3)C(C)C=CC=C3COC4C(O)C(C)=CC(C(=O)O1)C34O)O2 (stereo not given) [Ivermectin] | 2.99 |
| Oc1cccc(O)c1 [Resorcinol] | -0.96 |
| CN1C2CCCC1CC(NC(=O)c1nn(C)c3ccccc13)C2 (stereo not given) [Granisetron] | 0.05 |
| CCOC(=O)C1=C(COCCN)NC(C)=C(C(=O)OC)[C@@H]1c1ccccc1Cl [Levamlodipine] | -5.45 |
| C[C@]12CC[C@@H]3c4ccc(OC(=O)c5ccccc5)cc4CC[C@H]3[C@@H]1CC[C@@H]2O [Estradiol Benzoate] | 0.38 |
| Cc1ccccc1OCC(O)CO (stereo not given) [Mephenesin] | -0.77 |
| C[C@]12CCC3=C4CCC(=O)C=C4CC[C@H]3[C@@H]1CC[C@@]2(O)CC#N [Dienogest] | -0.51 |
| CN(C)CCN1C(=O)c2cccc3cc(N)cc(c23)C1=O [Amonafide] | -0.09 |
| CN[C@H]1C(=O)N[C@@H]2Cc3ccc(cc3)Oc3cc4cc(c3O[C@@H]3O[C@H](C(=O)O)[C@@H](O)[C@H](O)[C@H]3NC(=O)CCCCCCCCC(C)C)Oc3ccc(cc3Cl)[C@@H](O)[C@@H]3NC(=O)[C@H](NC(=O)[C@@H]4NC(=O)[C@@H](NC2=O)c2cc(cc(O)c2Cl)Oc2cc1ccc2O)c1ccc(O)c(c1)-c1c(O[C@H]2O[C@H](CO)[C@@H](O)[C@H](O)[C@@H]2O)cc(O)cc1[C@@H](C(=O)NCCCN(C)C)NC3=O [Dalbavancin] | 1.97 |
| COCC1=C(C(=O)OC(C)OC(=O)OC(C)C)N2C(=O)[C@@H](NC(=O)/C(=N\OC)c3csc(N)n3)[C@H]2SC1 (stereo not given in full) [Cefpodoxime proxetil] | 0.76 |
| CC(C)c1nc(N(C)S(C)(=O)=O)nc(-c2ccc(F)cc2)c1/C=C/[C@@H](O)C[C@@H](O)CC(=O)O [Rosuvastatin Calcium] | 2.14 |
| C/C=C1\[C@H]2C=C(C)C[C@]1(N)c1ccc(=O)[nH]c1C2 [(-)-Huperzine A (HupA)] | 0.11 |
| Clc1ccc(C(Cn2ccnc2)OCc2csc3c(Cl)cccc23)c(Cl)c1 (stereo not given) [Sertaconazole nitrate] | 3.4 |
| COc1ccc(CN2CCN(C(c3ccc(F)cc3)c3ccc(F)cc3)CC2)c(OC)c1OC [Lomerizine 2HCl] | -0.52 |
| CCCN1CCCC[C@H]1C(=O)Nc1c(C)cccc1C [Ropivacaine] | -0.48 |
| CCOC(=O)C1=C(C)NC(C)=C(C(=O)OC)C1c1cccc(Cl)c1Cl (stereo not given) [Felodipine] | -5.68 |
| O=C(O)C1=C(CSc2nnnn2CS(=O)(=O)O)CS[C@@H]2[C@H](NC(=O)[C@H](O)c3ccccc3)C(=O)N12 [Cefonicid sodium] | -0.26 |
| COC(=O)Nc1nc2cc(C(=O)c3ccc(F)cc3)ccc2[nH]1 [Flubendazole] | 0.06 |
| O=C(O)CCNC(=O)c1ccccc1 [Betamipron] | -0.33 |
